A selection: hits, their analogues and other compounds. The true share with any hit is near 2%.
Neddylation inh: inhibitors of human cullin neddylation | P61081+Q13564 | TR-FRET cullin neddylation, biochemical | inhibition, % at 25 µM | 360,000 tested, 0.58% active; in the data active means inhibition above about 36%
NadD inh: inhibitors of Staphylococcus aureus NadD | purified NadD enzyme, colorimetric absorbance read-out | 360,000 tested, 0.78% active | inhibition, % at 20 µM; in the data active means inhibition above about 26%
DAGLB inhibitor: blocks human DAGLB lipase activity; Q8NCG7; 340,000 tested, 0.059% active; inhibition, % at 5.17 µM; HEK293T DAGLB membrane lysate, EnzChek fluorogenic substrate; AID 504411; in the data active means inhibition above about 34%;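 further: 0% = enzyme with vehicle and 100% = wells lacking enzyme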
HGIII-sPLA2 inh: Inhibits HGIII-sPLA2 liposome hydrolysis, primary screen. QFRET BODIPY PC-A2 liposome hydrolysis, fluorescence. inhibition, % at 12.2 µM. 370,000 tested, 0.56% active. AID 743126;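 active means inhibition above mean plus 3 SD of compounds lying within the high and low control bounds, cut at about 19% in these data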;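 further: 0% = median of test compound wells and 100% = no enzyme DMSO wells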
Target sequence (Q9NZ20 whole entry, looked up): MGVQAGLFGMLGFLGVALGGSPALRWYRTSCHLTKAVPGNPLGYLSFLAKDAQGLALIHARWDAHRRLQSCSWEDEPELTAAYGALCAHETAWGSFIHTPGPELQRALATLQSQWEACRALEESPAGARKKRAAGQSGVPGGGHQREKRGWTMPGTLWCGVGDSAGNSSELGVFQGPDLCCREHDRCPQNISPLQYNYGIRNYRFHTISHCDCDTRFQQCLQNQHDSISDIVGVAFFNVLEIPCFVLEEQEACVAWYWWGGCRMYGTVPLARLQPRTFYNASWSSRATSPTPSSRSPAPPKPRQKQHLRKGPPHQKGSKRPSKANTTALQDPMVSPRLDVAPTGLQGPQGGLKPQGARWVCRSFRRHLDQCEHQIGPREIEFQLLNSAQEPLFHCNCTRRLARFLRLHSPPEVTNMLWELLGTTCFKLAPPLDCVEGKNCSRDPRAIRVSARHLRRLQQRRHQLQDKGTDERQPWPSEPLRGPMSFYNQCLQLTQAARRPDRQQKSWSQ
ARNT-TACC3 inh: disruptors of human ARNT/TACC3 interaction; Q9Y6A5; AlphaScreen His-ARNT PAS-B/GST-TACC3 binding, luminescence; TACC3 fragment carries E629A point mutation; inhibition, % at 9.99 µM; 390,000 tested, 0.66% active; AID 623870;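 active means mean inhibition of replicates at least 50% and at least half of replicates each reaching 50%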;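 further: 0% = complete ARNT plus TACC3 wells and 100% = ARNT alone without TACC3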
sPLA2 confirm: human GIII-sPLA2 inhibition, confirmation | shares compounds with HGIII-sPLA2 inh | recombinant hGIII-sPLA2, BODIPY PC-A2 QFRET fluorescence | inhibition, % at 12.2 µM | 2,000 tested, 34% active | AID 743280;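 active means mean inhibition across triplicates above the hit cutoff set in the earlier primary screen, cut at about 19% in these data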;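 further: 0% = enzyme with DMSO and 100% = DMSO wells lacking enzyme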
535nm interf: counter-screen for HGIII-sPLA2 inhibitors: 535nm fluorescence interference; shares compounds with HGIII-sPLA2 inh; BODIPY FL product fluorescence interference, QFRET; inhibition, % at 12.2 µM; 2,000 tested, 8.5% active; AID 743282;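 active means average inhibition above the solvent-only control mean plus 3 SD, cut at about 6% in these data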;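 further: 0% = DMSO with substrate plus product and 100% = DMSO with substrate alone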
535nm interf DR: 535nm optical interference dose response, HGIII-sPLA2 counter-screen. shares compounds with HGIII-sPLA2 inh. IC50, µM. BODIPY FL product fluorescence interference, cell-free. 240 tested, under 10 active;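 active means IC50 at or below 10 µM; inactive means IC50 above 10 µM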
* hit, by the source's call; nt = no result shown.

SMILES	Neddylation inh	NadD inh	DAGLB inhibitor	HGIII-sPLA2 inh	ARNT-TACC3 inh	sPLA2 confirm	535nm interf	others
COc1ccc(C2C(C#N)=C(N)OC3=C2C(=O)CC(C)C3)c(OC)c1OC (configuration not stated)	-3.6	6.7	0.7	-0.1	-4.9	nt	nt
COc1ccc(NC(=O)Nc2ccc3c(c2)[C@@H]2C[C@@H](CC(=O)N4CCN(C)CC4)O[C@@H](CO)[C@@H]2O3)cc1	nt	nt	nt	nt	4.1	nt	nt
COc1ccccc1Oc1ccc(S(=O)(=O)N2CCOCC2)cc1S(=O)(=O)N1CCOCC1	6.7	-3.2	-2.4	-3.9	-3.8	nt	nt
CN(C1=C(N2CCOCC2)C(=O)c2ccccc2C1=O)c1ccccc1	-17.7	-4.9	24.9	25.4*	60.5*	43.8*	2.4	535nm interf DR=>122
CC(C)C1Cc2[nH]c(=S)[nH]c(=O)c2C(c2ccc(Cl)cc2)O1 (configuration not stated)	-0.1	-0.8	nt	19.8*	nt	4.7	-12.2
C[C@H]1CN([C@@H](C)CO)C(=O)c2cccc(NC(=O)Nc3ccc4c(c3)OCO4)c2O[C@@H]1CN(C)C	nt	nt	nt	nt	6.4	nt	nt
Cc1ccc(-c2cnc(N)n2C)cc1C	19.6	3.3	2.4	19.8*	63.1*	9.4	-13.3
CC1(C)CC(N=C2C([N+](=O)[O-])=CC=C3C2=NC2(CCCCC2)N3O)CC(C)(C)N1	-42.2	4.5	-1.6	-9.6	nt	nt	nt
COCCn1c(SCC(=O)NCC2CCCO2)nc2c(c1=O)SC(C)C2 (configuration not stated)	1.9	-1.9	-1.6	19.7*	-4.6	2.9	-7.3
COc1ccc(CCNC(=O)Nc2nc(C(N)C3CCCCC3)cs2)cc1OC (configuration not stated)	3.2	-8.7	nt	22.1*	nt	4.9	-21.8
Oc1cccc(NC(=S)Nc2ccc(SC(F)F)cc2)c1	0.5	1.4	3.0	35.2*	-7.8	2.4	4.9
Oc1ccccc1C=NNC(=S)NC1CC2C=CC1C2 (configuration not stated)	nt	-5.0	3.6	20.6*	nt	23.6*	5.8
CC1CCCC(NC(=O)COC(=O)/C=C/c2ccc([N+](=O)[O-])cc2)C1C (configuration not stated)	-14.0	3.0	-0.2	19.4*	1.2	-6.5	-10.8
NC(c1ccccc1)c1csc(NC(=O)NCCc2ccccc2)n1 (configuration not stated)	4.7	-1.2	nt	25.1*	nt	-1.5	-7.7
CC(C)(C)C(=O)NC(=S)Nc1sc2c(c1C#N)CCCCC2	-23.5	-5.8	-6.7	21.6*	6.7	17.1	3.7
Cc1cccc(NC(=S)N2CCN(c3ccc(F)cc3)CC2)c1	9.5	0.5	-3.3	25.9*	nt	10.6	-4.6
C[C@H](CO)N1C[C@H](C)[C@H](CN(C)S(=O)(=O)c2cccc(F)c2)Oc2ncc(-c3cccc(F)c3)cc2C1=O	nt	nt	nt	nt	2.4	nt	nt
C[C@@H]1CCCCO[C@H](CN(C)Cc2ccc3c(c2)OCO3)[C@H](C)CN([C@@H](C)CO)C(=O)c2cc(NC(=O)Nc3ccc(C(F)(F)F)cc3)ccc2O1	nt	nt	nt	nt	21.4	nt	nt
O=C(CSc1nnc2ccc(-c3ccncc3)nn12)Nc1ccc(F)cc1	-17.7	-3.9	-0.4	-1.5	-0.2	nt	nt
O=C(NCc1cccnc1)Nc1cccc(C(F)(F)F)c1	-19.2	-1.2	-1.9	-1.1	-0.6	nt	nt
Cc1ccc(NC(=O)c2ncn(CC(=O)NCc3ccc4[nH]ccc4c3)n2)cc1C	3.4	0.4	-5.6	-26.1	6.4	nt	nt
C[C@@H]1CN([C@H](C)CO)C(=O)c2cc(C#CC3(O)CCCC3)cnc2O[C@@H]1CN(C)C(=O)C1CCOCC1	nt	nt	nt	nt	-3.9	nt	nt
CCCC(=O)NC(=S)Nc1nc(-c2ccc(OC)cc2)cs1	-7.3	-0.3	-8.9	23.0*	-4.5	23.8*	-0.9
NCCOc1ccc(C23CC4CC(CC(C4)C2)C3)cc1	7.0	4.7	-0.3	31.2*	2.9	13.8	-28.7
C/C=C/c1cnc2c(c1)C(=O)N([C@H](C)CO)C[C@H](C)[C@H](CN(C)C(=O)NCCC)O2	nt	nt	nt	nt	-3.7	nt	nt
SMILES	Neddylation inh	NadD inh	DAGLB inhibitor	HGIII-sPLA2 inh	ARNT-TACC3 inh	sPLA2 confirm	535nm interf	others
Cc1ccc(Cl)c2sc(NC(=O)C3=COCCO3)nc12	8.6	-4.5	-5.6	-24.5	-3.0	nt	nt
O=C(c1ccc(NC(=S)Nc2ccc(Cl)c(Cl)c2)cc1)N1CCCC1	-2.9	-1.3	0.7	19.5*	-3.1	6.4	-2.8
N=C(N)SCc1ccc(Cl)cc1Cl	-0.1	-5.6	-1.2	38.8*	-6.9	1.0	-8.1
N#C/C(=C\c1ccc2c(c1)OCCO2)C(=O)NC1CCCCC1	5.0	0.3	-1.7	24.1*	-1.0	1.1	-10.6
COc1ccccc1NC(=O)NNC(=O)c1cc2ccccc2cc1O	23.9	-4.3	8.1	27.0*	6.3	19.7*	5.7
Cn1c(=O)c2c(ncn2CC(=O)OCC(=O)NC(c2ccccc2)c2ccccc2)n(C)c1=O	3.6	0.6	-1.7	21.1*	6.1	-1.1	-4.9
O=C(N/N=C/C=C/c1ccccc1)c1ccccn1	-13.6	1.7	-4.5	-3.2	26.8	nt	nt
Cc1occc1C(=O)NNC(=S)Nc1ccccc1C(F)(F)F	0.3	2.9	0.3	21.4*	6.4	26.6*	-4.2
CCCCCCCC[n+]1cccc2c3ccccc3ccc21	nt	18.0	2.3	-0.5	3.3	nt	nt
CC(C)C1Cc2[nH]c(=S)[nH]c(=O)c2C(c2ccc(F)cc2)O1 (configuration not stated)	1.3	2.5	nt	4.4	nt	nt	nt
Cn1c2ccccc2c(=O)c2c(=O)n(C3CCCCC3)c(-c3ccco3)nc21	-27.1	8.6	4.8	27.9*	5.8	12.2	-42.3
Oc1c(N=Nc2ccccn2)ccc2ccccc12	-32.3	-1.0	40.2*	21.9*	63.8*	53.9*	12.8*
COc1ccc(CCNC(=O)C2(C)CCC(=O)N2Cc2ccc3c(c2)OCO3)cc1OC (configuration not stated)	-5.2	4.4	-4.5	-0.2	-2.6	nt	nt
O=C(O)c1ccccc1C(=O)Nc1ccc(Nc2ccc([N+](=O)[O-])cc2[N+](=O)[O-])cc1	-73.5	-0.9	20.7	21.8*	13.3	18.4	-2.0
Cc1c(C)n(CCC#N)c2ccccc12	22.7	-2.5	2.2	20.6*	-11.1	9.2	-1.8
COCCN(C(=O)COC(=O)c1oc2ccc(OC)cc2c1C)c1c(N)n(Cc2ccccc2)c(=O)[nH]c1=O	nt	12.7	0.1	-4.5	-13.8	nt	nt
CC(C)NC(=O)Nc1ccc2c(c1)C(=O)N([C@@H](C)CO)C[C@H](C)[C@@H](CN(C)C(=O)c1ccccc1)OCCCC[C@H](C)O2	nt	nt	nt	nt	-5.3	nt	nt
NC(=S)Cc1ccc(Cl)cc1Cl	-5.1	-8.6	-0.8	11.3	-2.9	nt	nt
COc1ccc2c(c1)OC[C@H]1[C@H]2N2C(=O)c3cc(OC)c(OC)cc3NC(=O)[C@@]2(C)[C@H]1c1ccccc1	-169.9	-13.5	-0.4	31.4*	4.7	11.2	-10.2

Compound activity from PubChem BioAssay.
